From a collection of fitness landscapes (doi:10.1016/j.celrep.2020.107928)
Whole data set: some 81,000 sequences, median “one-hybrid fitness for binding NBS DNA” near -0.1, cut for the highest 2% near 0.36. The entries come from a sample that favours the highest values as a whole.

B1: Caulobacter ParB omega fusion; a variant is named by its letters at X, in order, B8GW30 (parent)
chain: MESVVVGEPGMSEGRRGLGRGLSALLGEVDAAPAQAPGEQLGGSREAPIEILQRNPDQPRRTFREEDLEDLSNSIREKGVLQPILVRPSPDTAGEYQIVAGERAWRAAQRAGLKTVPIMVRELDDLAVLEIGIIENVQRADLNVLEEALSYKVLMEKFERTQENIAQTIGKSXSHVANXMRLLXLPDEVQSYLVSGELTAXHARAIAAAADPVALAKQIIEGGLSVRETEALARKAPNLSAGKSKGGRPPRVKDTDTQALESDLSSVLGLDVSIDHRGSTGTLTITYATLEQLDDLCNRLTRGI

Variants of: B1
Experiment: one-hybrid fitness for binding NBS DNA (the Noc-binding site; scaled: cognate 1, non-cognate 0); higher = stronger binding
Conditions: with NBS DNA site
Summary of the method: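 The reporter was HIS3, with the binding site 19 bp from the promoter, in E. coli USO used for bacterial one-hybrid selection of Caulobacter ParB libraries with four specificity codons randomised. Growth was on M9 lacking histidine, with 0.1 mM IPTG and 5 mM 3-AT, for 48 hours at 37°C. Illumina sequencing covered plasmids before and after selection; three replicate libraries were pooled and variants with under 10 reads dropped. A fitness score is the log change in variant-to-wild-type read ratio, rescaled to the cognate and non-cognate references.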

one-hybrid fitness for binding NBS DNA, 0.563:
KRTR

one-hybrid fitness for binding NBS DNA, 0.413:
RWVM
RIYS

one-hybrid fitness for binding NBS DNA, 0.439:
QTKW

one-hybrid fitness for binding NBS DNA, 0.205:
AAKR

one-hybrid fitness for binding NBS DNA, 0.661:
RRIS
RRYS

one-hybrid fitness for binding NBS DNA, 0.248:
RHVR

one-hybrid fitness for binding NBS DNA, 0.259:
RWVR

one-hybrid fitness for binding NBS DNA, 0.448:
KRTS

one-hybrid fitness for binding NBS DNA, 0.682:
RSKR
TRRR

one-hybrid fitness for binding NBS DNA, 0.311:
RMKY

one-hybrid fitness for binding NBS DNA, 0.409:
TRHR

one-hybrid fitness for binding NBS DNA, 0.277:
RAVR

one-hybrid fitness for binding NBS DNA, 0.257:
RLVR

one-hybrid fitness for binding NBS DNA, 0.372:
RWKR

one-hybrid fitness for binding NBS DNA, 0.466:
TRNR

one-hybrid fitness for binding NBS DNA, 0.35:
RLKH

one-hybrid fitness for binding NBS DNA, 0.28:
RIVR

one-hybrid fitness for binding NBS DNA, 0.583:
KRTT

one-hybrid fitness for binding NBS DNA, 0.202:
RRRD

one-hybrid fitness for binding NBS DNA, 0.326:
RHKH

one-hybrid fitness for binding NBS DNA, 0.23:
RCRN

one-hybrid fitness for binding NBS DNA, 0.522:
RFKR

one-hybrid fitness for binding NBS DNA, 0.249:
RRPC

one-hybrid fitness for binding NBS DNA, 0.578:
RRES

one-hybrid fitness for binding NBS DNA, 0.701:
RHKR

one-hybrid fitness for binding NBS DNA, 0.314:
RMVR

one-hybrid fitness for binding NBS DNA, 0.618:
RRRN

one-hybrid fitness for binding NBS DNA, 0.38:
RGKR

one-hybrid fitness for binding NBS DNA, 0.203:
IRVQ

one-hybrid fitness for binding NBS DNA, 0.675:
RIKR

one-hybrid fitness for binding NBS DNA, 0.397:
RIWS

one-hybrid fitness for binding NBS DNA, 0.568:
RRPS

one-hybrid fitness for binding NBS DNA, 0.738:
RMKR

one-hybrid fitness for binding NBS DNA, ≤ 0.2:
NMRT
KSRN
MPIT
SLCY
ADNG
FLPR
QTVW
QRVW
NCCT
PANC
PYWD
QGMV
TIMA
FGDS
LKMV
RGYR
RGVR
RIKD
RAKP
VYLC
TESV
QVNP
GTKF
LEMR
RFPS
QVIH
GACL
RFVR
RWKM
RWYM
RSKN
NFKR
YFYC
QASC
LDYW
GGII
RPKR
RWKP
RDKR
FTQR
PCEF
PQIS
NIFS
NWPM
QHVW
NGRT
SSRN
GTQF
RCIC
RREN
NKTG
YEAN
WTTS
MTMK
HRPA
GPSL
CRYG
RRPN
RRYD
RPYS
RRPD
VRHA
LNEM
ADCG
SSQM
DSAV
PELK
STQD
GVGA
SIFQ
KRTN
NRTT
KPTR
KCTT
KRTP
KCTR
EFMG
NTNM
VSAH
NKSI
GMFR
SFAG
TCHR
ARGR
TCNR
TRHN
TRDR
TCGR
RYPE
FLFY
CVRG
MMMT
PQRS
PARP
AWAT
NMTI
LVAP
RIRD
RIIS
RIDS

one-hybrid fitness for binding NBS DNA, 0.206:
RRIN

one-hybrid fitness for binding NBS DNA, 0.324:
QCKW

one-hybrid fitness for binding NBS DNA, 0.668:
RAKR

one-hybrid fitness for binding NBS DNA, 0.686:
RLKR

one-hybrid fitness for binding NBS DNA, 0.293:
RSVR

one-hybrid fitness for binding NBS DNA, 0.333:
TCRR

one-hybrid fitness for binding NBS DNA, 0.399:
RRIC

one-hybrid fitness for binding NBS DNA, 0.411:
QRKW

one-hybrid fitness for binding NBS DNA, 0.283:
RRRP

one-hybrid fitness for binding NBS DNA, 0.207:
RCES

one-hybrid fitness for binding NBS DNA, 0.76:
RCKR

one-hybrid fitness for binding NBS DNA, 0.301:
TRYR

one-hybrid fitness for binding NBS DNA, 0.389:
TRGR

one-hybrid fitness for binding NBS DNA, 0.279:
QSKW

one-hybrid fitness for binding NBS DNA, 0.26:
RRYN

one-hybrid fitness for binding NBS DNA, 0.74:
RRRS

one-hybrid fitness for binding NBS DNA, 0.338:
RRIH
